Experimental findings from PubChem BioAssay (NCI) are described below.

Among the test systems are T-47D breast; BT-549 breast; MDA-MB-435 melanoma; SW-620 colon; MCF7 breast; HCT-116 colon; HCC-2998 colon; KM12 colon.
Common to all, as to assay: NCI-60 one-dose screen, 48 h (100 = growth as untreated, 0 = no growth, -100 = all killed)
What all share (conditions): 10 µM unless noted

Structures are written as SMILES. This is part of a sample that, as a whole, favours compounds with a hit. Of some 83,000 tested, about 20% had one in any assay.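 Interpretation: 100, growth as untreated; towards 0, rising growth inhibition; 0, no net growth; 0 to -100, cell death. Compounds scoring below 10 were considered active.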 A number with no mark means an inactive call. The source made the active and inactive calls.

On to `CCOc1cc(CCNS(=O)(=O)c2ccc(C)cc2)c(C(C)=O)cc1OCC`, for which the growth with T-47D breast was 66% [100 µM]; in the experiment on BT-549 breast it was 73.4% [100 µM]; in the experiment with MDA-MB-435 melanoma, 99.4% [100 µM]; with SW-620 colon it was 92.9% [100 µM]; with MCF7 breast, 94.9% [100 µM]; in the experiment with HCT-116 colon, 77.6% [100 µM]. The growth was 95.5% [100 µM] in the experiment with HCC-2998 colon and 67.2% [100 µM] in the experiment on KM12 colon.

For the compound `O=C(O)CNC(=O)C1(N2C(=O)c3ccccc3C2=O)CCCC1`, the growth in the experiment with T-47D breast is 102%; in the experiment with BT-549 breast it was 101%; in the experiment on MDA-MB-435 melanoma, 96.3%; in the experiment on SW-620 colon, 110%; in the experiment with MCF7 breast, 92%; with HCT-116 colon it was 103%. The growth in the experiment on HCC-2998 colon is 104%; in the experiment with KM12 colon, 118%.

As for `CCCCCCCCCCCCCCCCCC1=NC(C)(CO)CO1` (configuration not stated), the growth in the experiment on T-47D breast was 87.7%; with BT-549 breast it was 92.9%; in the experiment with MDA-MB-435 melanoma, 103%; in the experiment with SW-620 colon, 108%; in the experiment with MCF7 breast it was 121%; in the experiment on HCT-116 colon, 105%. For the same compound, the growth is 98.3% in the experiment with HCC-2998 colon and 102% in the experiment with KM12 colon.

In the case of `OCCCc1n(Cc2ccc3ccccc3c2)c2ccccc2[n+]1Cc1ccc2ccccc2c1`, the growth in the experiment on T-47D breast is 13.2%; in the experiment on BT-549 breast it was 5.33% (active); in the experiment with MDA-MB-435 melanoma it was 0.65% (active); in the experiment with SW-620 colon, 19.3%; in the experiment on MCF7 breast, 9.45% (active); in the experiment on HCT-116 colon, 10.4%. For the same compound, the growth in the experiment with HCC-2998 colon was 12.5%; in the experiment with KM12 colon, -20.9% (active).

On to `CC(C)CNc1nc(N=[N+]=[N-])nc(NCC(C)C)n1`, for which the growth is 48.6% [100 µM] in the experiment with T-47D breast; 56.9% [100 µM] in the experiment with BT-549 breast; 55.6% [100 µM] with MDA-MB-435 melanoma; 81.9% [100 µM] in the experiment on SW-620 colon; 52.4% [100 µM] in the experiment with MCF7 breast; 42.9% [100 µM] with HCT-116 colon. Also, the growth in the experiment on HCC-2998 colon was 79.4% [100 µM]; in the experiment with KM12 colon, 53.6% [100 µM].

In the case of `O=C(NCCCl)NCCN1c2nc3ccccc3cc2Sc2cc3ccccc3nc21`, the growth is 69% in the experiment with T-47D breast; 40.3% with BT-549 breast; 58.5% in the experiment with MDA-MB-435 melanoma; 41.3% in the experiment on SW-620 colon; 18.3% with MCF7 breast; 31.3% in the experiment with HCT-116 colon. Moreover, the growth was 35.1% in the experiment on HCC-2998 colon and 71.9% with KM12 colon.

With `O=C1CSC(c2ccccc2O)N1c1nnc(Cn2ccnc2)o1` (configuration not stated), the growth with T-47D breast is 60.6%; with BT-549 breast it was 64.5%; in the experiment on MDA-MB-435 melanoma it was 13.4%; with SW-620 colon, 61.5%; in the experiment with MCF7 breast, 47.9%; in the experiment on HCT-116 colon it was 50.8%. The figures for the growth in the experiment with HCC-2998 colon and in the experiment with KM12 colon were 67.1% and 45.1%, respectively.

As for `CC(=O)N1N=C(c2ccc3c(c2)OCO3)CC1c1c(C)nn(-c2ccccc2)c1N(C)Cc1ccccc1` (configuration not stated), the growth was 58.6% in the experiment on T-47D breast; 85.2% with BT-549 breast; 90.7% with MDA-MB-435 melanoma; 85.9% in the experiment with SW-620 colon; 66.1% in the experiment with MCF7 breast; 57.3% in the experiment on HCT-116 colon. Further, the growth in the experiment with HCC-2998 colon was 97.2%; with KM12 colon it was 83.6%.

`NS(=O)(=O)c1ccc(-n2ncc3c(NC4CCCCC4)ncnc32)cc1`: the growth was 80.4% in the experiment with T-47D breast; 108% with BT-549 breast; 92.5% in the experiment on MDA-MB-435 melanoma; 113% with SW-620 colon; 116% in the experiment on MCF7 breast; 93.6% in the experiment with HCT-116 colon. Moreover, the growth in the experiment on HCC-2998 colon is 91.5%; in the experiment on KM12 colon, 83.6%.

Turning to `O=C(N/N=C/c1cccc(O)c1)c1ccc(C(F)(F)F)nc1Nc1cccc(C(F)(F)F)c1`, the growth in the experiment on T-47D breast is 5.41% (active); in the experiment with BT-549 breast, 1.67% (active); in the experiment on MDA-MB-435 melanoma, 51.2%; in the experiment on SW-620 colon it was 7.06% (active); in the experiment on MCF7 breast, 3.77% (active); in the experiment on HCT-116 colon, -21.4% (active). Moreover, the growth with HCC-2998 colon was 10.2%; with KM12 colon, 8.65% (active).

As to `O=C(c1ccccc1)C(CN1CCCCC1)c1ccccc1` (configuration not stated), the growth was 34.9% in the experiment on T-47D breast; 83.8% with BT-549 breast; 23.9% in the experiment on MDA-MB-435 melanoma; -82.6% (active) in the experiment on SW-620 colon; 0.432% (active) in the experiment with MCF7 breast; -100% (active) with HCT-116 colon. For the same compound, the figures for the growth in the experiment on HCC-2998 colon and in the experiment on KM12 colon were 89% and 14.4%, respectively.

`CC(=O)N1N=C(c2ccc(Cl)cc2)CC1c1c(C)nn(-c2ccccc2)c1N(C)Cc1ccccc1` (configuration not stated): the growth in the experiment on T-47D breast was 59.6%; with BT-549 breast it was 88.5%; with MDA-MB-435 melanoma, 87%; with SW-620 colon, 80.6%; with MCF7 breast, 72.2%; in the experiment with HCT-116 colon it was 53.1%. For the same compound, the growth was 88.2% in the experiment with HCC-2998 colon and 74.8% in the experiment with KM12 colon.

For `O=C(O)CCC(=O)OC[C@@H](NC(=O)C(Cl)Cl)[C@H](O)c1ccc([N+](=O)[O-])cc1`, the growth in the experiment on T-47D breast is 95%; in the experiment with BT-549 breast it was 89.6%; with MDA-MB-435 melanoma, 101%; in the experiment on SW-620 colon, 108%; in the experiment with MCF7 breast, 97.2%; with HCT-116 colon, 92.3%. Moreover, the growth with HCC-2998 colon was 100%; in the experiment on KM12 colon it was 103%.

In the case of `COCCCNS(=O)(=O)c1ncnc2nc[nH]c12`, the growth in the experiment on T-47D breast was 105%; with BT-549 breast, 123%; in the experiment on MDA-MB-435 melanoma it was 107%; in the experiment on SW-620 colon it was 101%; with MCF7 breast, 112%; in the experiment with HCT-116 colon, 93.5%. In addition, the growth is 102% in the experiment on HCC-2998 colon and 95.7% in the experiment with KM12 colon.
